From PubChem BioAssay (Tox21)
Inconclusive results are not listed. Active and inactive are the calls of the source. Unless noted, the call rests on the fitted dose curve; in most records, active means well fitted curve in the direction sought with a large enough effect in the repeat runs; inconclusive means weak or mixed curves; inactive means no such curve, though single readings can be large; an effect the other way counts as inactive or inconclusive.

What was measured:
[1] = qHTS assay to identify aromatase inhibitors - cell viability counter screen (AID 743084);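 further: cells stimulated with testosterone during compound exposure; nearly all actives have a fitted effect of over 55% in size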; further: potency means the concentration at half of the fitted maximal effect
[2] = target: Aryl hydrocarbon receptor (Homo sapiens) (UniProt P35869); assay: qHTS assay to identify small molecule that activate the aryl hydrocarbon receptor (AhR) signaling pathway (AID 743085); further: nearly all actives have a fitted effect of over 15% in size; further: potency means the concentration at half of the fitted maximal effect;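 on activation: HG2L7.5c1 human HepG2 liver cells with stably integrated DRE-driven firefly reporter; series mostly up to about 70 µM; on the % scale 0 is the no-effect control and ±100 the full control effect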
Procedure, shortened: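 Stably transfected human liver carcinoma cells (HG2L7.5c1; 20 DRE-firefly luciferase) were incubated 5 h, dosed, and kept 24 h at 37C. Agonism was scored from increased luciferase luminescence.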

[3] = qHTS assay to identify small molecule that activate the aryl hydrocarbon receptor (AhR) signaling pathway - cell viability counter screen (AID 743086); further: nearly all actives have a fitted effect of over 45% in size; further: potency means the concentration at half of the fitted maximal effect
Procedure, shortened: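 HepG2-AhR-luc (HG2L7.5c1) cells, 4000/well, treated 24 h at 37 C with compound; viability measured as CellTiter-Fluor fluorescence after 30 min in the same wells as the luciferase read.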

[4] = qHTS assay to identify small molecule phospholipidosis (PLD) inducers (AID 1259344; active means well fitted curve in the direction sought with a large enough effect; an effect the other way counts as inactive or inconclusive; further: potency means the concentration at half of the fitted maximal effect; on PLD induction: on the % scale 0 is the no-effect control and ±100 the full control effect)
Procedure, shortened: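 Quantitative HTS in HepG2: compound plus LipidTOX Red dye for 24 h, paraformaldehyde fixation with Hoechst 33342, widefield high-content imaging; amiodarone as positive and DMSO as negative control.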

[5] = target: Peroxisome proliferator-activated receptor gamma (Homo sapiens) (UniProt P37231); assay: qHTS assay to identify small molecule agonists of the peroxisome proliferator-activated receptor gamma (PPARg) signaling pathway (AID 743094; active means well fitted activation curve with a large enough effect in the signal ratio in the repeat runs, not every such curve was filed as active; the % refers to the signal ratio; further: on the % scale 0 is the no-effect control and ±100 the full control effect)
Procedure, shortened: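 Compounds dissolved in DMSO were added to PPARg UAS-bla HEK293H cells for 17 h at 37C, and reporter expression was quantified by fluorescence intensity after 1 h with LiveBLAzer B/G FRET substrate.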

[6] = target: Nuclear receptor subfamily 1 group I member 2 (Rattus norvegicus) (UniProt Q9R1A7); assay: Rat pregnane X receptor (rPXR) activation by small molecules, qHTS assay (AID 1346983); conditions: rPXR luciferase reporter cells, One-Glo luminescence, 24 h; max activation: hits give high values; further: on the % scale 0 is the no-effect control and ±100 the full control effect; nearly all actives have a fitted effect of over 20% in size
Procedure, shortened: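 Cell-based rPXR activation assay: rPXR cells, 2,000 per well, rested 5hr at 37 C, then exposed to compounds in DMSO for 24 hr at 37 C. Luciferase activity read by One-Glo luminescence after 30 min at room temperature.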

[7] = target: Nuclear receptor subfamily 1 group I member 2 (Homo sapiens) (UniProt O75469); assay: CYP3A4 induction through human pregnane X receptor (PXR) by small molecules, qHTS assay (AID 1346984); further: on the % scale 0 is the no-effect control and ±100 the full control effect; nearly all actives have a fitted effect of over 40% in size
Procedure, shortened: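 Readings come from a luciferase reporter: DPX-2 cells, which are HepG2 cotransfected with PXR and a CYP3A4-promoter construct, were exposed to test compounds for 24 h at 37C before One-Glo detection.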

[8] = target: Nuclear receptor subfamily 1 group I member 2 (Homo sapiens) (UniProt O75469); assay: Human pregnane X receptor (PXR) activation by small molecules, qHTS assay (AID 1346985); further: potency means the concentration at half of the fitted maximal effect; nearly all actives have a fitted effect of over 40% in size
Procedure, shortened: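 DPX-2 cells (HepG2 co-transfected with a PXR response element and a CYP3A4-promoter luciferase construct) were seeded at 2,000 per well, rested 5 hr at 37C, then exposed to DMSO-dissolved compounds for 24 hr. Activation was read as luciferase luminescence.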

Sequence of Peroxisome proliferator-activated receptor gamma (Homo sapiens) (P37231 whole entry, looked up): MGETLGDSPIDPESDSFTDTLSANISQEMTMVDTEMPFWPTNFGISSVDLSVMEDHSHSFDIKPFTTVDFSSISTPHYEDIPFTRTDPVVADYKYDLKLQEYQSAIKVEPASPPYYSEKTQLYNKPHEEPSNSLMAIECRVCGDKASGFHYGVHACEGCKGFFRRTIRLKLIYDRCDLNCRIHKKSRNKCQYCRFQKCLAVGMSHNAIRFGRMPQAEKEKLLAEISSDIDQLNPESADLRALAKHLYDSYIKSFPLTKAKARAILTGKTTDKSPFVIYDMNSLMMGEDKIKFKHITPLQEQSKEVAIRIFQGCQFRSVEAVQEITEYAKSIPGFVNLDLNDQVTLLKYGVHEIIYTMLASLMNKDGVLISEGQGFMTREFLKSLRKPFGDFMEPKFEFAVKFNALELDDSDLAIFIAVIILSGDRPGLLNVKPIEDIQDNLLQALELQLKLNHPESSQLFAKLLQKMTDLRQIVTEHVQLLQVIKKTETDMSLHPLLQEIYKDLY
Sequence of Aryl hydrocarbon receptor (Homo sapiens) (P35869 whole entry, looked up): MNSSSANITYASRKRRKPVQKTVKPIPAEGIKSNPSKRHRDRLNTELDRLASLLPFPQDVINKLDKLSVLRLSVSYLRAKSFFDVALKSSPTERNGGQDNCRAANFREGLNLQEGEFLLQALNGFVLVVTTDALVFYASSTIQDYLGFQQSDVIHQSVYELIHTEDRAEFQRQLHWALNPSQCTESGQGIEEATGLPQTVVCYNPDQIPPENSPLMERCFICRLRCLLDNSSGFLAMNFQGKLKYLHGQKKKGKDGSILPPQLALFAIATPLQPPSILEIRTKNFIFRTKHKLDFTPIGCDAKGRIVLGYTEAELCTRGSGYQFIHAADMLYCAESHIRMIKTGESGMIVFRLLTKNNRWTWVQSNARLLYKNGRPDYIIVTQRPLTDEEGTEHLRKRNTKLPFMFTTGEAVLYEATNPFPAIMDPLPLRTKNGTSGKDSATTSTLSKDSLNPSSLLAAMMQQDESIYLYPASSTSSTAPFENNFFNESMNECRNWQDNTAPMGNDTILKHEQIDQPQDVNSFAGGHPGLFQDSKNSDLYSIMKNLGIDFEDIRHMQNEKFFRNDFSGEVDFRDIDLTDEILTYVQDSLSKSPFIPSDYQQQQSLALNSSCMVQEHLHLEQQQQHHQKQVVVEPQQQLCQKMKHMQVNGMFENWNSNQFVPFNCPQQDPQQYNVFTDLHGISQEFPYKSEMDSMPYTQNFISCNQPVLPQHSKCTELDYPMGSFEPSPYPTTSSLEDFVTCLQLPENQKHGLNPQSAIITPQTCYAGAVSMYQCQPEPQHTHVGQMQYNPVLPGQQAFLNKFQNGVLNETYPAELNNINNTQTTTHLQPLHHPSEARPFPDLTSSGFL
Sequence of Nuclear receptor subfamily 1 group I member 2 (Rattus norvegicus) (Q9R1A7 whole entry, looked up): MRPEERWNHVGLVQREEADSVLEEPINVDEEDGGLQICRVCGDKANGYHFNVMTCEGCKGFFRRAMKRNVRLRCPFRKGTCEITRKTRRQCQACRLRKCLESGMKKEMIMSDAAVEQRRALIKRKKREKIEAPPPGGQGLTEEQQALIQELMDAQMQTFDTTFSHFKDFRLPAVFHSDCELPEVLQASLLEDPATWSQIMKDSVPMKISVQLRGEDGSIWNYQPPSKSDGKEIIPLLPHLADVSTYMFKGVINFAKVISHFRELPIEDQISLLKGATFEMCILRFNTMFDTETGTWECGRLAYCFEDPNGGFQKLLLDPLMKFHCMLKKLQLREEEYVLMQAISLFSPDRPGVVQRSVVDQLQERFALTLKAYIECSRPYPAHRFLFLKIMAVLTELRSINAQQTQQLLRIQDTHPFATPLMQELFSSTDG

CCCCCCC(=O)O[C@H]1CC[C@H]2[C@@H]3CCc4cc(O)ccc4[C@H]3CC[C@]12C
inactive: Potency [1] | Potency [2] | Potency [3] | Potency [4]

NC(=O)C[C@@H](N)C(=O)O
inactive: Potency [1] | Potency [2] | Potency [4]

NNc1nnc(Cc2ccncc2)c2ccccc12
active: Potency [2] 11.9 µM
inactive: Potency [1] | PLD induction [4] -2.11% [at 7.66 µM]

COc1ccc2c(c1)N(C[C@H](C)CN(C)C)c1ccccc1S2
active: Potency [4] 8.91 µM
inactive: Potency [2] | Potency [5] | max activation [6] -5.19%

O=C(/C=C/c1cccc(F)c1)NC1CC1
inactive: Potency [1] | Potency [2] | Potency [3] | Potency [5] | Potency [4] | Potency [7]
active: Potency [8] 10 µM

CC#CCC(C)[C@H](O)/C=C/[C@@H]1[C@H]2c3cccc(CCCC(=O)O)c3O[C@H]2C[C@H]1O (some centres undefined)
inactive: Potency [1] | Potency [2] | Potency [3] | Potency [4]

CC(C(=O)O)c1ccc(C2CCCCC2)c2ccccc12 (centres undefined)
inactive: Potency [1] | Potency [2] | Potency [3] | PLD induction [4] 0.703% [at 7.66 µM]

CO[C@H]1C[C@H](O[C@H]2[C@H](C)O[C@@H](O[C@@H]3/C(C)=C/C[C@@H]4C[C@@H](C[C@]5(C=C[C@H](C)[C@@H](C6CCCCC6)O5)O4)OC(=O)[C@@H]4C=C(C)[C@@H](O)[C@H]5OC/C(=C\C=C\[C@@H]3C)[C@]54O)C[C@@H]2OC)O[C@@H](C)[C@@H]1O
inactive: Potency [1] | Potency [2] | Potency [3] | Potency [4]

CCC(c1ccccc1)c1noc(CCN(CC)CC)n1 (centres undefined)
inactive: Potency [1] | Potency [2] | Potency [3] | Potency [4]

C=C1CC2C3CCC4=CC(=O)C=C[C@]4(C)[C@@]3(F)[C@@H](O)C[C@]2(C)[C@@]1(O)C(=O)COC(C)=O (some centres undefined)
inactive: Potency [1] | Potency [2] | Potency [3] | PLD induction [4] -8.32% [at 7.66 µM]

O=[N+]([O-])c1ccc(Oc2ccc(N=C=S)cc2)cc1
inactive: Potency [1] | Potency [2] | Potency [3] | Potency [4]

Cn1cc(NC(=O)c2cc(NC(=O)c3cc(NC=O)cn3C)cn2C)cc1C(=O)NCCC(=N)N
inactive: Potency [1] | Potency [2] | Potency [3] | Potency [4]

CCCC(=O)N1CCCN(c2nc(N)c3cc(OC)c(OC)cc3n2)CC1
inactive: Potency [1] | Potency [3] | Potency [4]
active: Potency [2] 5.31 µM

COc1ccc(C2NC(=S)N3C(c4ccc(OC)c(OC)c4)NC(=S)N23)cc1OC (centres undefined)
active: Potency [1] 0.188 µM | Potency [3] 0.211 µM
inactive: Potency [2] | PLD induction [4] -4.32% [at 7.66 µM]

O=C(NCCNCC(O)COc1ccc(O)cc1)N1CCOCC1 (centres undefined)
inactive: Potency [1] | Potency [2] | Potency [3] | Potency [4]

CC(C)(C)CC(=O)OCC(=O)[C@@]12OC(C)(C)O[C@@H]1C[C@H]1[C@@H]3CCC4=CC(=O)C=C[C@]4(C)[C@@]3(F)[C@@H](O)C[C@@]12C
inactive: Potency [1] | Potency [2] | Potency [3] | Potency [4]

C#CCC(Cc1cnc2nc(N)nc(N)c2n1)c1ccc(C(=O)N[C@@H](CCC(=O)O)C(=O)O)cc1 (some centres undefined)
inactive: Potency [1] | Potency [2] | Potency [3] | PLD induction [4] 6.01% [at 0.306 µM]

CC(C)(C)NC(=O)[C@H]1CC[C@H]2[C@@H]3CC=C4C=C(C(=O)O)CC[C@]4(C)[C@H]3CC[C@]12C
inactive: Potency [1] | Potency [2] | Potency [3] | Potency [4]

CCC(=O)NS(=O)(=O)c1ccc(-c2c(-c3ccccc3)noc2C)cc1
inactive: Potency [1] | Potency [2] | Potency [3] | Potency [4]

Cc1c(O)cc2c(c1C)O[C@](C)(CCC[C@H](C)CCC[C@H](C)CCCC(C)C)CC2
inactive: Potency [1] | Potency [2] | Potency [3] | Potency [4]

CCN(CC)c1ccc(C(=C2C=CC(=[N+](CC)CC)C=C2)c2ccccc2)cc1
inactive: Potency [2] | Potency [4]
active: Potency [1] 7.5 µM | Potency [3] 5.96 µM

C=C1c2c(Cl)ccc(O)c2C(O)=C2C(=O)[C@]3(O)C(O)=C(C(N)=O)C(=O)[C@@H](N(C)C)[C@@H]3[C@@H](O)[C@H]12
inactive: Potency [1] | Potency [2] | Potency [3] | Potency [5] | Potency [4]

O=C(O)c1cccc(/C=C2/C[C@@H]3[C@@H](/C=C/[C@@H](O)C4CCCCC4)[C@H](O)C[C@@H]3O2)c1
inactive: Potency [1] | Potency [2] | Potency [3] | Potency [4]

CO/N=C(\C(=O)N[C@@H]1C(=O)N2C(C(=O)OCOC(=O)C(C)(C)C)=C(/C=C\c3scnc3C)CS[C@H]12)c1csc(N)n1
inactive: Potency [1] | Potency [2] | Potency [3] | Potency [5] | PLD induction [4] -0.933% [at 7.66 µM]

CC1(C)S[C@@H]2[C@H](NC(=O)[C@H](N)c3ccccc3)C(=O)N2[C@H]1C(=O)OCOC(=O)[C@@H]1N2C(=O)C[C@H]2S(=O)(=O)C1(C)C
inactive: Potency [1] | Potency [2] | Potency [3] | Potency [4]

CO[C@H]1C=CO[C@@]2(C)Oc3c(C)c(O)c4c(O)c(c(/C=N/N5CCN(C6CCCC6)CC5)c(O)c4c3C2=O)NC(=O)/C(C)=C\C=C[C@H](C)[C@H](O)[C@@H](C)[C@@H](O)[C@@H](C)[C@H](OC(C)=O)[C@@H]1C
inactive: Potency [2] | Potency [4]
active: Potency [1] 23.7 µM | Potency [3] 26.6 µM

CC1(C)C2CC[C@]3(C)[C@H](C(=O)C=C4[C@@H]5C[C@@](C)(C(=O)O)CC[C@]5(C)CC[C@]43C)[C@@]2(C)CC[C@@H]1O[C@H]1O[C@H](C(=O)O)[C@@H](O)[C@H](O)[C@H]1O[C@@H]1O[C@H](C(=O)O)[C@@H](O)[C@H](O)[C@H]1O (some centres undefined)
inactive: Potency [1] | Potency [2] | Potency [3] | PLD induction [4] 0.435% [at 7.66 µM]

C/C=C1\NC(=O)[C@H]2CSSCC/C=C/[C@H](CC(=O)N[C@H](C(C)C)C(=O)N2)OC(=O)C(C(C)C)NC1=O (some centres undefined)
active: Potency [1] 13.3 µM | Potency [3] 15 µM
inactive: Potency [2] | Potency [4]

CCC(C)C(C(=O)OCC[N+](C)(CC)CC)c1ccccc1 (centres undefined)
inactive: Potency [1] | Potency [2] | Potency [3] | Potency [4]

CN(CCO)CC(O)Cn1cnc2c1c(=O)n(C)c(=O)n2C (centres undefined) (tested in a mixture with another compound)
inactive: Potency [1] | Potency [2] | Potency [3] | Potency [5] | Potency [4]
